Measured values reported in PubChem BioAssay AID651815 (National Center for Advancing Translational Sciences (NCATS), 2012).
Among all 2,100 compounds or so, about 1,100 (52%) were called active. Roughly 29% stayed inconclusive and do not appear here. Calls come from the whole dose curve; as a rule, active = well fitted inhibition curve with a large enough effect; inconclusive = small, poorly fitted or top-dose-only effect; inactive = no such curve, though single readings can be large or run the other way. So high a share suggests a set chosen from earlier hits. The list shows a part of the results.

Each molecule was assayed against DNA dC->dU-editing enzyme APOBEC-3F (Homo sapiens) (UniProt Q8IUX4) (assay: qHTS for inhibitors of Vif-A3F interactions: Cherry picks counterscreen). Conditions: HeLa A3F-eYFP/Vif cells, eYFP fluorescence, 24 h; series mostly up to 46.1 µM.
Procedure, shortened: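 Rescue of Vif-driven A3F-eYFP degradation read as cellular eYFP fluorescence after 24 h compound exposure (several concentrations) in stable HeLa cells; MG132 (2 mM stock) as positive control.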
Note: nearly all actives have a fitted effect of over 65% in size.
Potency is the fitted concentration of half-maximal effect.

Chain of DNA dC->dU-editing enzyme APOBEC-3F (Homo sapiens) (Q8IUX4 whole entry, looked up): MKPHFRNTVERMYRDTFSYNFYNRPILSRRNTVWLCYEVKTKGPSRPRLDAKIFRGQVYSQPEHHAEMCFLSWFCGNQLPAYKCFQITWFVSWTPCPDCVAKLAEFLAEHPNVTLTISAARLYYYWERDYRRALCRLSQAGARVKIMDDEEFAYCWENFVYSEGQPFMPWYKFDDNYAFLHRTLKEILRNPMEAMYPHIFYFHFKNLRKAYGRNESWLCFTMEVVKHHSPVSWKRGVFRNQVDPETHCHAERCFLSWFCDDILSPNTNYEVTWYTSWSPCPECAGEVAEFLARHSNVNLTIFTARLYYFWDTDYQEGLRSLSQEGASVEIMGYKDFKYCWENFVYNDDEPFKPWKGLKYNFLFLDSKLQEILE

Row | SMILES | Potency
1 | CN1/C(=C\C=C(/C#N)C(=O)Nc2ccccc2F)C(C)(C)c2ccccc21 | 16.4 µM (active)
2 | COc1ccc(OC)c(C2CC(=O)c3c([nH]c(C(=O)OCC4CCCO4)c3C)C2)c1 (configuration not stated) | 12.5 µM (active)
3 | Cc1ccc2c(c1)Sc1c(ccc3ccccc13)N2 | 16.4 µM (active)
4 | Oc1ccc(C=NNC(=S)Nc2ccc(F)cc2)c(O)c1 | inactive
5 | Nc1c(C(=O)Nc2nc3ccccc3s2)sc2nc(-c3cccs3)ccc12 | 18.4 µM (active)
6 | CC(=O)Oc1ccc(N2C(=O)c3cccc4c([N+](=O)[O-])ccc(c34)C2=O)cc1 | inactive
7 | CCOC(=O)c1c(C)sc(-c2c(-c3ccccc3)[nH]c3[nH]c(=O)[nH]c(=O)c23)c1O | 23.1 µM (active)
8 | CCOc1cccc(-n2nnnc2-c2ccc(OC)cc2)c1 | 4.44 µM (active)
9 | CN(C)C=Nc1c(Br)cc(Br)c2nonc12 | 9.2 µM (active)
10 | C=CCSc1nc2ccccc2n1C(=O)/C=C/c1cc(OC)c(OC)c(OC)c1 | 6.27 µM (active)
11 | COc1cccc(-c2ccc3c(N)c(C(=O)c4ccc(Cl)cc4)sc3n2)c1 | 16.4 µM (active)
12 | CCOC(=O)N1CCC(Nc2nc3ccccc3n3nnnc23)CC1 | 18.4 µM (active)
13 | CCOC(=O)N1CCN(C(=O)c2ccccc2-c2ccccc2)CC1 | 2.8 µM (active)
14 | COc1cc(OC)c(/C=C/c2ccnc3ccccc23)c(OC)c1 | 5.8 µM (active)
15 | CC(=O)c1cc(NC(=O)c2ccc(C)cc2)c(=O)oc1/C=C/N(C)C | 11.6 µM (active)
16 | CN(C)c1ccc(/C=C/C=C/c2ccnc3ccccc23)cc1 | 3.66 µM (active)
17 | COc1ccc(NC(=O)c2c(Cl)n(C)c3ccccc23)cc1 | 14 µM (active)
18 | CC1CC(C)CN(CC(=O)c2c[nH]c3ccccc23)C1 (configuration not stated) | 20.6 µM (active)
19 | C/C(=N\Nc1nccnc1Cl)c1ccc(Cl)c(Cl)c1 | inactive

Row | SMILES | Potency
20 | Nc1c(C(=O)Nc2ccc(F)cc2)sc2nc(-c3cccs3)cc(C(F)(F)F)c12 | 2.91 µM (active)
21 | Cc1ccc(-c2cn3nc(-c4ccccc4)c(-c4ccccc4)nc3n2)cc1 | 18.4 µM (active)
22 | COc1cccc(N2CC(O)=C(c3nc4ccccc4s3)C2=N)c1 | 7.9 µM (active)
23 | CN(C)c1ccc(/C=C/c2ccnc3ccccc23)c(N)c1 | 8.2 µM (active)
24 | O=C(O)CSc1c2ccccc2cc2ccccc12 | inactive
25 | CCOC(=O)c1ccc(NC(=S)NC(=O)C2CCCC2)cc1 | inactive
26 | COc1ccc(C(=O)NC(=S)NCc2cccnc2)cc1Cl | inactive
27 | Cc1ccc(/C(C#N)=C\c2ccc(N3CCOCC3)o2)cc1 | 15.8 µM (active)
28 | CCN(CC)c1ccc(/C=C/C2=C3C=CC=CC3NC=C2)cc1 (configuration not stated) | 23.1 µM (active)
29 | COc1ccccc1-c1cc(-c2ccccc2)nc(SC(C(N)=O)c2ccccc2)c1C#N (configuration not stated) | 17.7 µM (active)
30 | O=C(Nc1nc2ccc(F)cc2s1)c1ccc([N+](=O)[O-])o1 | 15.8 µM (active)
31 | CCOC(=O)C(=Cc1ccc(-n2ccnc2)cc1)C(=O)OCC | 12.5 µM (active)
32 | CN(C)c1ccc(C=C2SC(=S)N(Cc3ccco3)C2=O)cc1 | 3.96 µM (active)
33 | COc1cccc(/C=N/NC(=O)c2cc3c(OC)c(OC)ccc3[nH]2)c1OC | 3.53 µM (active)
34 | COc1ccccc1C(=O)N1CCN(c2cccc(Cl)c2)CC1 | 1.25 µM (active)
35 | CC(C)CC[n+]1ccccc1/C=C/c1ccc(N(C)C)cc1 | 18.4 µM (active)
36 | C=C(C(=O)c1ccccc1)C(C)C(=C)C(=O)c1ccccc1 | 3.53 µM (active)
37 | COc1ccc(-c2cnc3c(NC=O)cc(-c4ccccc4)cn23)cc1OC | 1.77 µM (active)
38 | CCN(CCCN(C)C)c1ccc(/C=C/c2ccnc3ccccc23)cc1 | 20.6 µM (active)

Row | SMILES | Potency
39 | COc1ccc(S(=O)(=O)Nc2cccc3ccccc23)cc1 | 10.3 µM (active)
40 | COc1ccccc1N1N=C(c2ccc([N+](=O)[O-])cc2)CC1c1ccccc1 (configuration not stated) | 1.12 µM (active)
41 | Cc1ccc2nc(NS(=O)(=O)c3ccc(Cl)cc3)c(Nc3ccc(C(=O)O)cc3)nc2c1 | 14.6 µM (active)
42 | CC(O)CN(CC(C)O)c1ccc2c(c1)Cc1cc([N+](=O)[O-])ccc1-2 (configuration not stated) | 2.31 µM (active)
43 | COc1cc(/C=C(\C#N)c2nc3ccccc3[nH]2)ccc1OCc1ccccc1F | 16.4 µM (active)
44 | CCC(=O)Nc1nonc1-c1nc2ccccc2n1Cc1ccccc1 | 17.7 µM (active)
45 | COc1cc(-c2nc3ccc(C)cn3c2NCc2ccccc2)ccc1SC1CCCCC1 | inactive
46 | CCCC(=O)NC(c1ccc(OC)cc1)c1ccc2cccnc2c1O (configuration not stated) | inactive
47 | COc1ccc(C2C(C#N)=C(N)Oc3c2ccc2cccnc32)cc1OC (configuration not stated) | 3.53 µM (active)
48 | CN1CCCc2cc(/C=C/c3ccnc4ccccc34)ccc21 | 2.59 µM (active)
49 | COc1ccc2nc(NC(=S)NC(=O)c3ccco3)sc2c1 | inactive
50 | CC(NC(=O)/C(C#N)=C/c1ccc([N+](=O)[O-])o1)c1ccccc1 (configuration not stated) | 18.4 µM (active)
51 | Nc1c(C(=O)Nc2ccc(S(=O)(=O)N3CCCC3)cc2)sc2nc3cc4c(cc3cc12)CCC4 | 14.6 µM (active)
52 | O=C(NCc1ccco1)c1cccc2c1C(=O)c1ccc(N3CCC(Cc4ccccc4)CC3)cc1S2(=O)=O | 20.6 µM (active)
53 | N#Cc1c(-c2ccccc2)c(-c2ccccc2)nn(CC(=O)NNC(=O)Nc2ccccc2)c1=O | 4.44 µM (active)
54 | CN(C)c1ccc(/C=C/c2ccnc3ccccc23)cc1 | 18.4 µM (active)
55 | O=[N+]([O-])c1ccccc1SNc1ccccc1 | inactive
56 | Cc1ccc(N=C2NC(=O)/C(=C/c3cn(C)c4ccccc34)S2)cc1C | 15.8 µM (active)
57 | O=C1CSC(=S)N1Cc1cccnc1 | 13 µM (active)
